Results on 23 compounds are retold here after PubChem BioAssay (NCATS).

“And” between values parts separate entries of the source, which are not always exact repeats. Equal values may be shown once. Records with an inconclusive call do not appear. Unmarked numbers belong to inactive results. The source made the active and inactive calls. Unless noted, the call rests on the fitted dose curve.

The nature of assay [1]: Cell Viability - BJ (AID 421).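 Further: potency means the concentration at half of the fitted maximal effect; cells exposed to compound for 40 hours at 37 °C before readout.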 To be noted: BJ fibroblast viability, qHTS. The gist of the method:
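Cytotoxicity as drop in intracellular ATP (CellTiter-Glo, 20 min RT) after 40 hr compound exposure of BJ fibroblasts at 37 °C. Titrations scaled between DMSO and 100 uM tamoxifen, Hill-fitted for AC50.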
On the technique in general: Quantitative high-throughput screening tests each substance at several concentrations.

Assay [2] in a line: Cell Viability - Jurkat (AID 426;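 active means dose-dependent loss of cell ATP signal giving a full or clear fitted curve, ranked by lower potency value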;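 further: potency means the concentration at half of the fitted maximal effect; cells exposed to compound for 40 hours at 37 °C before ATP read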). To be noted: qHTS. The essentials: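 Cytotoxicity taken as drop in cellular ATP (CellTiter-Glo luminescence, 20 min room temperature) after 40 hr, 37C treatment of 5000 Jurkat Clone E6-1 cells per well; concentration-response fitted with Hill equation for AC50.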
Assay [3] can be described thus: Cell Viability - Hek293 (AID 427;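 active means compounds whose dose-response curve shows a full or clear partial loss of cell viability, called from curve shape rather than a numeric limit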;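 further: potency means the concentration at half of the fitted maximal effect; cells exposed to compound for 40 hours at 37 °C before reading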). To be noted: qHTS. The essentials: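 Luminescent ATP content (CellTiter-Glo, 20 min at room temperature) was measured after a 40 hr, 37 °C compound exposure of HEK293 cells. AC50 values came from Hill-equation fits of qHTS concentration-response data normalized to DMSO and 100 uM tamoxifen.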
Assay [4] is described as follows: Cell Viability - HepG2 (AID 433).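 Further: potency means the concentration at half of the fitted maximal effect; cells exposed to compound for 40 hours.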 To be noted: qHTS. The gist of the method:
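HepG2 cells, 1500 per well, treated 40 hr at 37 °C in complete medium; viability from intracellular ATP by CellTiter-Glo luminescence. Normalized to DMSO and 100 uM tamoxifen; AC50 from Hill fit of qHTS concentration-response.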

A short description of assay [5]: Cell Viability - MRC5 (AID 434).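 Further: potency means the concentration at half of the fitted maximal effect; cells exposed to compound for 40 hours at 37 °C; potency reflects cytotoxicity seen as loss of intracellular ATP.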 To be noted: MRC5 lung fibroblast viability, qHTS. The essentials:
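ATP luminescence read-out (CellTiter-Glo, 20 min RT) after 40 hr, 37 °C compound exposure of 1500 MRC5 cells/well. Data normalized to DMSO (basal) and 100 uM tamoxifen (100% inhibition); AC50 from standard Hill equation.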

Assay [6] in a line: Cell Viability - SK-N-SH (AID 435).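 Further: potency means the concentration at half of the fitted maximal effect; compound exposure lasted 40 h at 37 °C.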 To be noted: SK-N-SH neuroblastoma cell viability qHTS. The gist of the method: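 SK-N-SH neuroblastoma cells (1500/well) treated 40 h at 37 °C in complete medium; viability read as cellular ATP by CellTiter-Glo luminescence. Normalized to DMSO and 100 uM tamoxifen; AC50 from Hill fits of qHTS concentration-response.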
Assay [7] can be described thus: AP1 Signaling Pathway (AID 357; active means well fitted curve in either direction with a large enough effect, not every such curve was filed as active;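 further: ME-180 reporter cells stimulated with EGF at its EC50 level; on the % scale 0 is the no-effect control and ±100 the full control effect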). The gist of the method: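 Cells are seeded overnight, exposed to compound titrations and an EC50 level of EGF for 5 hours at 37 °C, then loaded with CCF4 dye for 2.5 hours. Beta-lactamase activity under the AP-1 element is read as a blue/green ratio.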
Assay [8] has as its target Cytochrome P450 1A2 (Homo sapiens) (UniProt P05177). Briefly: p450-cyp1a2 (AID 410). Further: potency means the concentration at half of the fitted maximal effect.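 On activity change, negative = inhibition: -100% = full effect of reference inhibitor.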 The gist of the method:
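Luminescent demethylation readout: Luciferin-ME (100uM, equal to Km) turned over by 20nM CYP1A2 for 60 min at room temperature after NADPH regeneration addition, following 10 min compound preincubation. Normalization used 57 uM furafylline as full inhibition.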

The nature of assay [9]: NFAT Signaling Pathway (AID 444; active means well fitted curve in either direction with a large enough effect, not every such curve was filed as active;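 further: carbachol stimulus at about its EC50 of 1 µM final; on the % scale 0 is the no-effect control and ±100 the full control effect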). To be noted: Jurkat NFAT-bla M1, carbachol, beta-lactamase ratio, 5 h; at 17.2 µM (top of the series) unless noted. The gist of the method: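 Jurkat cells with NFAT-driven β-lactamase reporter and co-expressed M1 receptor, stimulated with carbachol (final 1 uM, ~EC50), compound titration, 5 h at 37 °C. CCF4 loaded 1 h at RT; 460/530 nm ratio gave %activity and AC50.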

Chain of Cytochrome P450 1A2 (Homo sapiens) (P05177 whole entry, looked up): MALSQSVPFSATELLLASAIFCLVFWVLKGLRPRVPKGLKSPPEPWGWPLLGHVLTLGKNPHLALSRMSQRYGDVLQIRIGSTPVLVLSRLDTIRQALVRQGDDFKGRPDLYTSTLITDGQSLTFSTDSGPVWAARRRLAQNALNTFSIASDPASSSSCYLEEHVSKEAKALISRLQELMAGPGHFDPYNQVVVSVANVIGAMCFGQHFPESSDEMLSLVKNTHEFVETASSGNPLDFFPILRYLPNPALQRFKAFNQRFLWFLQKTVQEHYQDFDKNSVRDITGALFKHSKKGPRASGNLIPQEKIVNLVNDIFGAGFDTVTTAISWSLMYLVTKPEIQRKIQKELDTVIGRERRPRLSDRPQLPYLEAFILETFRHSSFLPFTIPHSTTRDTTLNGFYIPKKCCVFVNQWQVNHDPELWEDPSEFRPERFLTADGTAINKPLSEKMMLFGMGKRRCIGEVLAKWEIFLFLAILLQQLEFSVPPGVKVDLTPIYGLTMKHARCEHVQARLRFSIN

Take `COc1ccc(O)cc1`: the Potency in assay [1], in assay [2], in assay [3], in [4], in assay [5] and in assay [6] was above 92 µM in each case.
In the case of `O=C(O)c1ccccc1C(=O)Nc1ccc(S(=O)(=O)Nc2nccs2)cc1`, the result in assay [7] was inactive. Also, the Potency entry in assay [8] was “inactive”. Moreover, in [9], the activity change, negative = inhibition is 11.2%.
In the case of `O=C(c1ccccc1)C(O)c1ccccc1` (configuration not stated), the Potency in [1], in [2], in assay [3], in [4], in assay [5] and in assay [6] was above 92 µM in each case.
`O=C1c2cccc(O)c2C(=O)c2c(O)cccc21`: the Potency in assay [1], in assay [3], in assay [4] and in assay [5] was above 92 µM throughout.
As for `CCN(CC)CCOC(=O)C(c1ccccc1)c1ccccc1`, the compound was called inactive in [7]. The Potency in assay [8] was 5.01 µM (active).
In the case of `CCCCCCCC(=O)OCC(COC(=O)CCCCCCC)OC(=O)CCCCCCC`, the Potency in [1], in assay [2], in [3], in [4], in [5] and in assay [6] was above 92 µM in each case.
For the compound `FC(F)(F)C(Cl)Br` (configuration not stated), the Potency in assay [1], in assay [2], in assay [3], in assay [4], in assay [5] and in assay [6] was above 92 µM throughout.
Regarding `CCCC(O)C(CC)CO` (configuration not stated), the Potency in [1], in assay [2], in assay [3], in assay [4], in [5] and in assay [6] was above 92 µM in each case.
As for `Nc1ccc(S(=O)(=O)c2ccc(N)cc2)cc1`, the compound was called inactive in [7]. Also, the Potency in [1], in assay [2], in assay [3], in assay [4], in assay [5] and in assay [6] was above 92 µM throughout.
With `CC(=O)Nc1ccccc1`, the Potency in assay [1], in assay [2], in assay [3], in assay [4], in assay [5] and in assay [6] was above 92 µM each time.
`CCCCCC(N)=O`: the Potency in assay [1], in assay [2], in [3], in assay [4], in assay [5] and in assay [6] was above 92 µM in each case.
As for `Cc1cc(NC(=O)C2=C(O)c3ccccc3S(=O)(=O)N2C)no1`, the result in [7] was inactive. Moreover, the Potency result in assay [8] was “inactive”. Moreover, the activity change, negative = inhibition in assay [9] is -5.7% and 4.09%.
Consider `CC[N+](C)(CC)CCOC(=O)C1c2ccccc2Oc2ccccc21`, for which the Potency in [8] was 10 µM (active).
On to `O=C1C(c2[nH]c3ccccc3c2O)=Nc2ccccc21`, for which the Potency in [1], in assay [2], in assay [3], in [4], in [5] and in [6] was above 92 µM in each case.
With `C=CCNC(N)=S`, the Potency in assay [1], in [2], in [3], in [4], in assay [5] and in assay [6] was above 92 µM throughout.
As for `CC(=O)NS(=O)(=O)c1ccc(N)cc1`, the compound was called inactive in assay [7]. Moreover, the Potency entry in assay [8] was “inactive”. Moreover, the Potency in assay [1], in assay [2], in [3], in assay [4], in [5] and in [6] was above 92 µM throughout.
Turning to `Cc1c(N(C)C)c(=O)n(-c2ccccc2)n1C`, the Potency in [1], in assay [2], in [3], in assay [4], in [5] and in assay [6] was above 92 µM each time.
As to `CC(=O)Nc1ccc(C(=O)O)cc1`, the Potency in assay [1], in assay [2], in [3], in [4], in assay [5] and in assay [6] was above 92 µM each time.
As to `Cn1c([N+](=O)[O-])cnc1COC(N)=O`, the compound was called inactive in assay [7]. Further, in assay [8], the Potency entry is “inactive”.
Consider `CN(C(=O)c1c(O)c2ccccc2n(C)c1=O)c1ccccc1`, for which the Potency entry in assay [8] is “inactive”.
With `CCOC(=O)[C@H](CCc1ccccc1)N[C@@H](C)C(=O)N1CCC[C@H]1C(=O)O`, the call in [7] was inactive. Besides, the Potency entry in assay [8] is “inactive”. Besides, the activity change, negative = inhibition in assay [9] was 0.851%.
For `CC1CC(OC(=O)c2ccccc2O)CC(C)(C)C1` (configuration not stated), the Potency in assay [1], in [2], in assay [3], in [4], in assay [5] and in [6] was above 92 µM throughout.
On to `CC(C)(C)C(=O)OCOC(=O)[C@@H]1N2C(=O)[C@@H](NC(=O)[C@H](N)c3ccccc3)[C@H]2SC1(C)C`, for which the Potency entry in assay [8] was “inactive”.
